Test results as given in PubChem BioAssay AID485347 (National Center for Advancing Translational Sciences (NCATS), 2010).
Values joined by “and” are separate entries in the source; they are usually repeats but may differ in a detail not shown here. Equal values may be shown once. The campaign covered roughly 340,000 compounds. About 1,200 (0.35%) were called active.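 Rule for the calls: active = potentiation over 3 SD above the plate norm (cut at about 30% in these data); inactive = the rest.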 This excerpt belongs to a sample that is enriched for actives. More than one record can exist for a structure, and the calls need not agree.

target: D(2) dopamine receptor (Homo sapiens) (UniProt P14416); assay: HTS Assay for Positive Allosteric Modulators of the Human D2 Dopamine Receptor: Primary Screen for Potentiators; conditions: HEK293 T-REx D2, calcium flux, EC20 dopamine potentiation; at 10 µM; stronger effect = higher value; note: 0% is about no effect
Description: NIH Chemical Genomics Center [NCGC] NIH Molecular Libraries Probe Centers Network [MLPCN] MLPCN Grant: NS064831-01 Assay Submitter (PI): David Sibley Dopamine receptors (DARs) are involved in the etiology and/or therapy of a number of neuropsychiatric and endocrine disorders. For instance, all receptor-based antiparkinsonian drugs work via stimulating the D2 DAR subtype whereas all FDA-approved antipsychotic agents are antagonists of this receptor. […] There are three different types of allosteric modulators that we are seeking, two of which will stimulate or augment receptor signaling, allosteric agonists and potentiators, while the third, allosteric antagonists, will attenuate receptor signaling. The present primary screening assay measures compound potentiation of an EC20 dopamine response by tracking calcium flux in a […], inducible Hek293 Trex D2 cell line.
Freshly passaged cells are plated in 1536 well black, clear bottom plates at a density of 4000 cells/well in 3 ul of complete media containing 1x tetracycline inducer. After an overnight incubation at 30 C in 5% CO2, cells are loaded with 2 ul of the no wash Calcium Assay Kit (ABD Bioquest) and incubated at room temperature for 30 to 90 minutes. A 10 cycle (1 second/cycle) baseline measurement is taken and then the FDSS online 1536 pintool delivers 23 nl of compound library (as well as dopamine controls) to the plate. The plate is measured for kinetically at 1 cycle/sec for 180 seconds and is considered to be the agonist portion of the assay (eg, compounds which activate a positive calcium response during this portion are flagged as potential agonists). Following the 180 second read, 1 ul of an EC20 of dopamine is delivered by an onboard pipette head. Measurements are taken kinetically for an additional 180 seconds.

Sequence of D(2) dopamine receptor (Homo sapiens) (P14416 whole entry, looked up): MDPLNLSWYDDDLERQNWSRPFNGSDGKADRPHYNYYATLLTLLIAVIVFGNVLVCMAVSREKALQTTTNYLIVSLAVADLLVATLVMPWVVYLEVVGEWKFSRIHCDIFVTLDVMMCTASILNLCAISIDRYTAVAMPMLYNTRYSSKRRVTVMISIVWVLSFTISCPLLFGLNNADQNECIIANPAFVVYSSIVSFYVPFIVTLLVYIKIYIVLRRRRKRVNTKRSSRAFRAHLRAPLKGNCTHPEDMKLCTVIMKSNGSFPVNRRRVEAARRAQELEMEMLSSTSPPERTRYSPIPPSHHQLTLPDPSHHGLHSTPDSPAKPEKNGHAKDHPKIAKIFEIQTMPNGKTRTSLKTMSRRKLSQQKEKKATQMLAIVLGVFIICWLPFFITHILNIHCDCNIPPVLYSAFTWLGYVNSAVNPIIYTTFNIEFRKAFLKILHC

| Structure (SMILES) | potentiation |
| --- | --- |
| CCOC(=O)N1CCC(NC(=O)CCc2ccccc2)CC1 | -4.2% (inactive) |
| CCOC(=O)N1CCC(NC(=O)c2cnn(-c3cccc(C)c3)c2C2CCN(C(=O)OC(C)(C)C)CC2)CC1 | -9.08% (inactive) |
| CC(C)c1ccc(NC(=O)NC2CCCCC2)cc1 | 4% (inactive) |
| COc1ccccc1CNCc1ccc(C(=O)O)s1 | 6.15% (inactive) |
| CCCN(CC(=O)Nc1ccccc1OC)C(=O)CCC(=O)c1ccc(F)cc1 | 30.4% (active) |
| O=C(NCc1cccc(Cl)c1)C1CCC(=O)N(C2CC2)C1 (centres undefined) | -9.09% (inactive) |
| COc1ccc(NC(C)=O)cc1NC(=O)CN1CCN(c2ccc(F)cc2)CC1 | -0.119% (inactive) |
| CCOc1cc2c(cc1OCC)C(C(=O)O)C(c1ccc(OC)c(O)c1)N(C)C2=O (centres undefined) | -25.6% (inactive) |
| O=C1/C(=C/c2cccs2)CCc2ccccc21 | 1.15% (inactive) |
| COc1cc(Cl)c(C)cc1NC(=O)CN1CCCCCC1 | -1.62% (inactive) |
| Cc1ccc(-c2cn(S(=O)(=O)c3cccc([N+](=O)[O-])c3)nc2N)cc1 | 30.3% (active) |
| CCc1nnc(NC(=O)c2c(O)c3c([nH]c2=O)CCCC3)s1 | 55.5% (active) |
| CC(c1ccccc1)n1c(NCCCn2ccnc2)nc2c1c(=O)[nH]c(=O)n2C (centres undefined) | -8.07% (inactive) |
| COc1ccccc1NC(=O)C1=C(C)Nc2ncnn2C1c1sccc1C (centres undefined) | 14.1% (inactive) |
| O=C(Nc1cccc(-c2nnc(-c3ccccc3)o2)c1)C1CCCO1 (centres undefined) | 34% (active) |
| CC(C)CCC(C)NC(=O)c1ccc2nccnc2c1 (centres undefined) | 36.8% (active) |
| Cc1ccc(S(=O)(=O)NCCC(=O)Nc2cccc(S(N)(=O)=O)c2)cc1C | -4.48% (inactive) |
| CC(=O)NCCC(=O)Nc1cc(S(=O)(=O)N2CCCCC2)ccc1Oc1cccc(C)c1 | -0.184% (inactive) |
| CCN1CCN(c2ccc(NC(=O)c3cnccn3)cc2)CC1 | -0.266% (inactive) |
| O=C(COc1ccc(Cl)cc1)N1CCN(c2cccc(C(F)(F)F)c2)CC1 | 35.5% (active) |
| COc1ccc(S(=O)(=O)N2CCC(C(=O)NCc3ccco3)CC2)cc1C | 6.74% (inactive) |
| O=C(COc1ccc(Cl)cc1)N1CCN(S(=O)(=O)c2ccc(Cl)cc2)CC1 | -3.15% (inactive) |
| COc1cc(Cl)c(NC(=O)C(NS(=O)(=O)c2cccs2)C(C)C)c(OC)c1 (centres undefined) | -0.155% (inactive) |

| Structure (SMILES) | potentiation |
| --- | --- |
| Cc1ccc(NC(=O)c2oc3ccccc3c2NC(=O)Cc2cccs2)cc1 | -10% (inactive) |
| CCc1ccc(NS(=O)(=O)c2ccc3[nH]cc(C(=O)NCCc4cccc(C)c4)c(=O)c3c2)cc1 | -7.11% (inactive) |
| COc1ccccc1NC(=O)c1oc2ccccc2c1NC(=O)COc1ccccc1OC | -6.56% (inactive) |
| COc1cccc(NC(=O)C2C(c3ccccc3)C2(Cl)Cl)c1 (centres undefined) | -7.1% (inactive) |
| COc1cc(CNC(=O)c2cc3n(n2)CCCN(Cc2cccc(F)c2)C3=O)cc(OC)c1OC | 7.44% (inactive) |
| Cc1c(NC(=O)CSc2nnc(-c3cccnc3)n2N)c(=O)n(-c2ccccc2)n1C | 73.3% (active) |
| Cc1cc(O)c(C(c2ccccc2)N2CCN(c3ccccc3F)CC2)c(=O)n1Cc1ccco1 (centres undefined) | -21.6% (inactive) |
| Cc1cc(C)n2nc(SCC(N)=O)nc2n1 | 16.2% (inactive) |
| CC1=NCCN1S(=O)(=O)c1cccc([N+](=O)[O-])c1 | 12.8% (inactive) |
| Cc1nc2ccccc2n1CC(=O)N/N=C/c1cccs1 | 0.665% (inactive) |
| COc1cc(Cl)ccc1Nc1ncc(C(=O)N2CCN(c3ccccc3OC)CC2)c2ccccc12 | -3.04% (inactive) |
| CCOC(=O)Cc1csc(NC(=O)CN(C)S(=O)(=O)c2ccc3c(c2)CCC(=O)N3)n1 | 43% (active) |
| O=C(Nc1nnc(C2CC(=O)N(c3ccc(Cl)cc3)C2)s1)c1ccco1 (centres undefined) | -13.1% (inactive) |
| Cc1c(NC(=O)CSc2nnnn2-c2ccc(C(=O)O)cc2)c(=O)n(-c2ccccc2)n1C | -3.5% (inactive) |
| Cc1sc(C2C(C#N)=C(N)N(c3cccc(Cl)c3)C3=C2C(=O)CCC3)cc1CN1CCOCC1 (centres undefined) | -0.593% (inactive) |
| CCN(CC)S(=O)(=O)c1ccc2[nH]cc(C(=O)NCCc3ccccc3)c(=O)c2c1 | -2.89% (inactive) and 46.8% (active) |
| Cc1cccc(NC(c2cccc(F)c2)c2ccc3ccc(C)nc3c2O)n1 (centres undefined) | 0.98% (inactive) |
| Cc1cn(C)c(CC(=O)NCc2ccccc2)c1C(=O)O | 5.5% (inactive) |
| CC(C)(C)NS(=O)(=O)c1ccc(NC(=O)NC2CCCCC2)cc1 | 38% (active) |
| Cc1ccc(-c2nn(CCC(=O)Nc3ccc(Cl)c(Cl)c3)c(=O)c3ccccc23)cc1 | -14.9% (inactive) |
| CCOc1ccc(NC(=S)N2CCC(N(C)CC3CCCO3)CC2)cc1 (centres undefined) | -4.46% (inactive) |
| N#Cc1ccc(-c2cccs2)nc1SCc1ccc(Br)cc1 | -0.921% (inactive) |
| Cc1nnc(NCc2ccccc2)c2c1nnn2Cc1ccc(F)cc1 | -11.5% (inactive) |

| Structure (SMILES) | potentiation |
| --- | --- |
| CC(C)(C)c1ccc(C(=O)NCC(c2ccco2)S(=O)(=O)c2ccc(F)cc2)cc1 (centres undefined) | 2.19% (inactive) |
| CN(C)CCCn1c(-c2ccc(Cl)cc2)csc1=Nc1ccccc1 | -16.7% (inactive) |
| COc1cccc(NC(=O)C2c3cc(OC)c(OC)cc3C(=O)N(C)C2c2cccnc2)c1 (centres undefined) | 30.1% (active) |
| CCN1CCc2nc3sc(C(=O)Nc4ccccc4OC(F)(F)F)c(N)c3cc2C1 | 3.95% (inactive) |
| Cc1sc2nc(CC(N)=O)[nH]c(=O)c2c1-c1ccccc1 | 9.95% (inactive) |
| CCc1cc2c(=O)n(-c3ccccc3)c(SCC(=O)O)nc2s1 | -3.23% (inactive) |
| CCN(CC(=O)NCCc1ccccc1)S(=O)(=O)c1ccccc1 | 13.4% (inactive) |
| COc1ccc(CCNC(=O)c2cc(=O)c3c(C)cc(C)cc3o2)cc1OC | -14.8% (inactive) |
| CC1CC(C)CN(CCCNC(=O)c2csc3c2CCCCC3)C1 (centres undefined) | 30.4% (active) |
| O=C(CCn1c(=O)c2ccccc2n(Cc2ccc(Cl)cc2)c1=O)NCc1ccc2c(c1)OCO2 | -11.6% (inactive) |
| Cn1nnnc1SCCNCc1ccc(Cl)c(Cl)c1 | -14.4% (inactive) |
| O=C(CCS(=O)(=O)c1ccccc1)N(Cc1cccnc1)c1nc2c(F)cccc2s1 | -2.05% (inactive) |
| CC(C)c1c(C(=O)N/N=C/c2ccc(-c3ccccc3)cc2)nnn1-c1nonc1N | 4.04% (inactive) |
| CCc1ccc(NC(=O)CCNS(=O)(=O)c2cccs2)cc1 | 13.5% (inactive) |
| COc1ccc(NC(=O)CSc2nccn2C2CCCC2)cc1OC | 7.4% (inactive) |
| CC(C)(C)NS(=O)(=O)c1ccc(NC(=O)C2CCCO2)cc1 (centres undefined) | 5.45% (inactive) |
| Cc1ccc(SCC2=NNC(=O)C2)cc1 | 31.9% (active) |
| CCN(C(=O)c1sc2cc(OC)ccc2c1Cl)c1ccccc1 | -5.49% (inactive) |
| Nc1nc(NCC2CCCO2)nc(Nc2ccccc2F)c1[N+](=O)[O-] (centres undefined) | 31.9% (active) |
| COCc1c(C(=O)N/N=C/C2CC=CCC2)nnn1-c1nonc1N (centres undefined) | 5.51% (inactive) |
| CCOC(=O)C1CCN(Cc2nnc(-c3cccc(Br)c3)o2)CC1 | -5.55% (inactive) |
| CCOc1ccc(S(=O)(=O)Nc2ccc(C(=O)NCCCN3CCCC3=O)cc2)cc1 | 11.5% (inactive) |
| COc1ccc(-c2nc(S(=O)(=O)c3ccccc3)c(N3CCCCC3)o2)cc1 | -5.46% (inactive) |

| Structure (SMILES) | potentiation |
| --- | --- |
| COc1ccc(Cn2ccnc2SCC(=O)Nc2ccc3c(c2)OCO3)cc1 | 1.53% (inactive) |
| Cc1ccc(NC(=O)CSc2nnc3[nH]c(=O)cc(C)n23)cc1Cl | -5% (inactive) |
| C=CCn1cc(-c2cccc(C(F)(F)F)c2)cc(C#N)c1=O | -3% (inactive) |
| CCOC(=O)c1cn[nH]c1NC(=S)Nc1ccccc1 | 3.61% (inactive) |
| Cc1ccc(C(=O)CSc2nc3ccccc3c(=O)n2N)o1 | 2.64% (inactive) |
| CCn1c(CN2CCC(C)CC2)nc2cc(NC(=O)c3ccccc3[N+](=O)[O-])ccc21 | -38.3% (inactive) |
| CCOC(=O)c1c(C)nc(-c2ccccc2)nc1NC(=O)C(C)C | 32.3% (active) |
| Nc1nc(NCCCN2CCOCC2)nc(Nc2ccccc2)c1[N+](=O)[O-] | -1.17% (inactive) |
| CCOc1ccc(CNCc2c(C(=O)O)c(C)n(Cc3cccc(OC)c3)c2C)cc1OC | -3.84% (inactive) |
| CCOC(=O)c1ccc(NC(=S)N2CCCC2)cc1 | 8.15% (inactive) |
| Cn1c(=O)[nH]c(=O)c2c1nc(NCCc1ccccc1)n2Cc1ccc(F)cc1 | -10.3% (inactive) |
| Cn1c(=O)[nH]c(=O)c2c1nc(NCCCn1ccnc1)n2Cc1cccc(Br)c1 | 40% (active) |
| COc1ccc(S(=O)(=O)c2cn(C)c3cc(N4CCCCC4)c(F)cc3c2=O)cc1 | -4.51% (inactive) |
| CCCCNC(=S)NNC(=O)c1cc(C)on1 | 37% (active) |
| COc1cn(CC(=O)Nc2cccc(C)c2C)c(CN2CCCCC2)cc1=O | -2.25% (inactive) |
| CCOC(=O)c1oc2ccc(S(=O)(=O)n3nc(-c4ccccc4OC)cc3N)cc2c1C | -0.8% (inactive) |
| CCOC(=O)c1ccc(NC(=O)c2csc3c2CCCCC3)cc1 | 1.32% (inactive) |
| COc1cc(OC)c(C(=O)OCC(=O)N2CC(=O)Nc3ccccc32)cc1OC | 35.4% (active) |
| COc1cccc(CNC(=O)CCC(=O)N2CC3CCCN3c3ccccc32)c1 (centres undefined) | -3.32% (inactive) |
| NS(=O)(=O)c1cccc(NC(=O)CC23CC4CC(CC(Br)(C4)C2)C3)c1 | 38.8% (active) |
